From PubChem BioAssay
MARV entry inh: qHTS for Inhibitors of binding or entry into cells for Marburg Virus. Marburg virus pseudotype entry/binding inhibition, cell-based. Potency, µM (titrated, usually from 49.2 µM), usual class: inhibitors. 18,000 tested, 6.5% active. AID 720532, 2013
LASV entry inh: qHTS for Inhibitors of binding or entry into cells for Lassa Virus; Lassa virus pseudotyped entry inhibition, cell-based qHTS; 18,000 tested, 4.1% active; Potency, µM (doses to about 49.2 µM), usual class: inhibitors; AID 720533, 2013
Hits are given with their value; i = inactive; ? = inconclusive; nt = no result given; ! = repeats disagree; [ ] = dose if it differs, or a comment. Compounds with a hit are over-represented: about 8% of the library has one in this group of screens. The call rests on the fitted dose curve; tested in HEK293 cells.

SMILES	MARV entry inh	LASV entry inh
C=C(C)C(=O)OC[C@H]1CN2[C@H](c3ccc(Br)cc3)[C@H](C)CC[C@H]2C(=O)O1	?	i[8.59 µM]
O=C1C(Nc2ccccc2)=CC(=O)c2ncccc21	5.6µM	11µM
COc1cc(C/C=C/c2ccccc2)c(OC)cc1O	i	i
COc1ccc(OC)c(-c2ccc(O)c(CN3CCc4c([nH]c5ccccc45)C3)c2)c1	12.6µM	?
C=CCOC(=O)N[C@H](c1ccccc1)[C@H](C)C=CCC(=O)OC	i[8.59 µM]	i[8.59 µM]
Oc1ccc2c3c1O[C@H]1c4[nH]c5ccccc5c4C[C@]4(O)[C@H](C2)N(CC2CC2)CC[C@@]314	22µM	?
CC1(C)C(O)CC(O)[C@]2(C)C1CC(O)[C@]1(C)C2CC[C@@]2(C)C(c3ccoc3)OC(=O)C3O[C@]312 (stereo not given in full)	?	i
Nc1ccc(O)cc1	50µM	45µM
CO[C@@]12C[C@@H](COC(=O)c3cncc(Br)c3)CN(C)[C@H]1Cc1cn(C)c3cccc2c13	i	i
CCCCCCCCCCCCCCCCCC[N+](C)(C)CCC[Si](OC)(OC)OC	i	i
Oc1ccc2c3c1O[C@H]1c4[nH]c5c(c4C[C@@]4(O)[C@@H](C2)N(CC2CC2)CC[C@]314)C[C@@]1(O)[C@H]2Cc3ccc(O)c4c3[C@@]1(CCN2CC1CC1)[C@H]5O4	i	i
CCN1C(=NCCc2c[nH]c3ccccc23)NC(c2ccccc2)C(C(=O)OC)=C1C (stereo not given)	?	i[8.59 µM]
CN1CCCC(n2nc(Cc3ccc(Cl)cc3)c3ccccc3c2=O)CC1 (stereo not given)	7.94µM	?
COc1ccc(C=CNC(=O)c2ccc(OC)cc2)cc1	i[8.59 µM]	i[8.59 µM]
COC(=O)CC=C1c2ccc(F)cc2[C@@H](OC)[C@@H]1C	i[8.59 µM]	nt
CN(CCc1ccc(Cl)c(Cl)c1)CCN1CCCCCC1	10µM	?
NS(=O)(=O)c1ccc(N=Nc2c(O)[nH]c3ccc(-c4cnco4)cc23)cc1	i	?
CN1CC[C@@H]2CN3CCc4cccc(c43)[C@H]2C1	?	i
CCCCCCCC[N+](C)(C)CCCCCCCC	16µM	?
C[C@H]1CCCC(=O)N[C@@H](c2ccccc2)[C@@H](C)CCCC(=O)N[C@@H]1c1ccccc1	i[8.59 µM]	i[8.59 µM]
CN1C[C@H](C(=O)N[C@@]2(C)O[C@@]3(O)C4CCCN4C(=O)C(Cc4ccccc4)N3C2=O)C[C@H]2c3cccc4[nH]cc(c34)C[C@H]21 (stereo not given in full)	i	i
COC(=O)C1=C(C)N(Cc2ccccc2)C(=NCc2cc(OC)c(OC)c(OC)c2)NC1c1cccc(F)c1 (stereo not given)	i[8.59 µM]	nt
COC(=O)c1c(C(=O)OC)c2c3cc(OC)c(OC)cc3cc([Si](C)(C)C)n2c1C(=O)OC	i[8.59 µM]	i[8.59 µM]
C=C1CN2C(=NC(c3ccccc3)C(C(=O)OC)=C2C)O1 (stereo not given)	i[8.59 µM]	i[8.59 µM]
OCCN1CCN(CCCN2c3ccccc3Sc3ccc(C(F)(F)F)cc32)CC1	7.1µM	16µM!
SMILES	MARV entry inh	LASV entry inh
CC[N+](CC)(CCCNC1=CC(=O)C(NCCC[N+](CC)(CC)Cc2ccccc2)=CC1=O)Cc1ccccc1	i	i
O=C(c1ccccc1)[C@@H]1O[C@@H]1c1ccccc1	i[8.59 µM]	i[8.59 µM]
CCOC(=O)Nc1ccc2c(c1)N(C(=O)CCN1CCOCC1)c1ccccc1S2	i	i
CN1CCC(CN2c3ccccc3Sc3ccccc32)C1 (stereo not given)	10µM	15.8µM
C[C@@H]1CC2CCCC2[C@]2(O1)C(=O)Nc1ccccc12 (stereo not given in full)	i[8.59 µM]	i[8.59 µM]
C=C1C2CC[C@@]3(C)C(c4ccoc4)OC(=O)C[C@@]13OC1CC(OC(C)=O)C(C)(C)C(CC(=O)OC)[C@@]12C (stereo not given in full)	12.6µM	?
CCCCN1CCC[C@H]1CNC(=O)c1cc(C#N)c2ccccc2c1OC	10µM	?
CCOC(=O)[C@@H]1CSCCS(=O)(=O)N1C(=O)c1ccc(Br)cc1	i	i
FC(F)(F)c1ccc(-c2nc(-c3ccccc3)oc2Nc2ccc3ccccc3c2)cc1	i[8.59 µM]	nt
COc1cc(OC)c2c(-c3cccc(-c4ccc(CO)cc4)c3)cc(=O)oc2c1	1µM	?
COC1C(O)C(OC2CC[C@]3(C=O)C4C(OC(C)=O)C[C@@]5(C)C(C6=CC(=O)OC6)CC[C@]5(O)C4CC[C@]3(O)C2)OC(C)C1OC(C)=O (stereo not given in full)	i	i
COC(=O)C1=C(C#N)NC(C)=C(C(=O)OC(C)C)C1c1cccc([N+](=O)[O-])c1 (stereo not given)	?	i
O=C(C1CCCCC1)N1C[C@H](O)[C@H](n2cc(C3CC3)nn2)C[C@@H]1c1ccccc1	i	i
O=S1(=O)CC(N2CCN(CCO)CC2)CN1CCc1ccccc1 (stereo not given)	i	i
OCCN1CCN(CCCN2c3ccccc3C=Cc3ccccc32)CC1	11µM	25µM!
CCCC[C@]12Cc3cc(C#N)ccc3[C@H](O1)c1c(c3ccccc3oc1=O)O2	i[8.59 µM]	i[8.59 µM]
COC(=O)c1ccc(CN2C(=O)C3(CC(C)=C[C@@H](C)O3)c3c(Br)cccc32)cc1 (stereo not given in full)	i[8.59 µM]	i[8.59 µM]
O=C(OC[C@H]1O[C@@H](OC(=O)c2cc(O)c(O)c(OC(=O)c3cc(O)c(O)c(O)c3)c2)[C@H](OC(=O)c2cc(O)c(O)c(OC(=O)c3cc(O)c(O)c(O)c3)c2)[C@@H](OC(=O)c2cc(O)c(O)c(OC(=O)c3cc(O)c(O)c(O)c3)c2)[C@@H]1OC(=O)c1cc(O)c(O)c(OC(=O)c2cc(O)c(O)c(O)c2)c1)c1cc(O)c(O)c(OC(=O)c2cc(O)c(O)c(O)c2)c1	0.35µM	10µM
CC/C(=C(/c1ccccc1)c1ccc(OCCN(C)C)cc1)c1ccccc1	3.16µM	nt
C=C1CC/C=C(\C)CC[C@@H]2[C@@H]1CC2(C)C	i	i
O=C(O)/C=C\C(=O)O	i	i
CN1c2ccccc2[C@@]2(O)C(=O)[C@@]1(C)[C@@H]1CCC=C[C@H]12	i[8.59 µM]	i[8.59 µM]
CC(C)=CCCC(C)=CCON=C1C[C@@H](O)[C@@H](O)[C@@H]2[C@H]3C(=O)N(C[C@@H]4CCCO4)C(=O)[C@@H]3CC[C@@H]12	i[8.59 µM]	i[8.59 µM]
CN(C)CCN1C(=O)c2ccccc2N(C)c2ccccc21	35.5µM!	?
COC(=O)C1=C(C)N(CC2CC2)C(=NCCc2cccnc2)NC1c1ccccc1 (stereo not given)	i[8.59 µM]	i[8.59 µM]
CCN1C(=O)NC(c2cccc(F)c2)C(C(C)=O)=C1C (stereo not given)	?	i[8.59 µM]
CC(CCN1CCCc2nc(C)c(C)cc21)=NO[C@H](C)CN1CCCc2nc(C)c(C)cc21	i[8.59 µM]	i[8.59 µM]
CC(=O)[C@]1(O)Cc2c(O)c3c(c(O)c2[C@@H](O[C@H]2C[C@H](N)[C@H](O)[C@H](C)O2)C1)C(=O)c1c(O)cccc1C3=O	0.056µM	nt
NC1CCc2cc(O)c(O)cc2C1 (stereo not given)	22.4µM!	i
